# The source made the active and inactive calls. How the calls were made is not given here.
# Molecular target: Serine/threonine-protein kinase pim-1 (Homo sapiens) (UniProt P11309)
# Experiment: PIM1 kinase ligand binding by thermal shift, biophysical, human, melting temperature shift (AID 393)
# Conditions: Thermal shift assay, hits give high values; at 10 µM, protein 2 µM, buffer 10 mM PIPES, pH 6.5, NaCl 150 mM unless noted
# Chain of Serine/threonine-protein kinase pim-1 (Homo sapiens) (P11309 whole entry, looked up): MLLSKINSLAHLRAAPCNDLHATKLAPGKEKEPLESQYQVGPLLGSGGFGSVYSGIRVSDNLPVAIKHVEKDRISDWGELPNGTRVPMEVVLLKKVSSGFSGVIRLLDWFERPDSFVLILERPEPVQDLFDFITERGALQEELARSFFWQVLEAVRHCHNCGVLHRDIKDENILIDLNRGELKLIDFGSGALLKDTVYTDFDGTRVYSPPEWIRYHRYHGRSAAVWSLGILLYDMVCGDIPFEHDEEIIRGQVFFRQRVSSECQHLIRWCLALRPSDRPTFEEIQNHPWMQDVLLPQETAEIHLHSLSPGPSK
row,Structure (SMILES),Tm shift
1,CC(C)[C@@H](CO)Nc1ccc2ncc(-c3cccc(F)c3)n2n1,5.64 Celsius (active)
2,N#Cc1ccc(-c2cnc3ccc(NC4CCOCC4)nn23)cc1,5.36 Celsius (active)
3,OCC1=C(O)C(O)[C@@H](N2CNc3cc(Cl)c(Cl)cc32)O1 (stereo not given in full),"3.7 Celsius [at 10 µM, protein 2 µM, buffer 10 mM Na Citrate, pH 6.5, NaCl 150 mM] (active)"
4,CC(=O)c1cccc(-c2cnc3ccc(NC4CCOCC4)nn23)c1,5.71 Celsius (active)
5,Fc1ccc(-c2cnc3ccc(NC4CCOCC4)nn23)cc1,7.86 Celsius (active)
6,O=c1c(O)c(-c2ccc(O)c(O)c2)oc2cc(O)cc(O)c12,"9.8 Celsius [at 10 µM, protein 2 µM, buffer 10 mM Na Citrate, pH 6.5, NaCl 150 mM] (active)"
7,O=c1cc(-c2ccc(O)cc2)oc2cc(O)cc(O)c12,"3.4 Celsius [at 10 µM, protein 2 µM, buffer 10 mM Na Citrate, pH 6.5, NaCl 150 mM] (active)"
8,Cc1cc(Br)c2c(c1)=C(c1[nH]c(=S)[nH]c1O)C(=O)N=2,4.68 Celsius (active)
9,O=C(c1ccc(Nc2nccc(-c3cc4ccccc4s3)n2)cc1)N1CCC(N2CCCC2)CC1,"3.7 Celsius [at 10 µM, protein 2 µM, buffer 10 mM Na Citrate, pH 6.5, NaCl 150 mM] (active)"
10,Oc1cc(O)cc(/C=C/c2ccc(O)c(O)c2)c1,"3.2 Celsius [at 10 µM, protein 2 µM, buffer 10 mM Na Citrate, pH 6.5, NaCl 150 mM] (active)"

# From PubChem BioAssay AID393 (SGCOxCompounds, 2006)
